Measured values as given in PubChem BioAssay (NCI).
About 83,000 compounds went through this panel and 20% of them were active in at least one assay; those are over-represented in the sample as a whole.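 Assay: single dose, 48 h. Readout: percent growth (0 = no net growth; negative = cell death). Active: <10.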 Values without a mark were called inactive. Activity calls are given as the source filed them.

Assays:
Assay in all cases: NCI-60 one-dose screen, 48 h (100 = growth as untreated, 0 = no growth, -100 = all killed)
Conditions in all cases: 10 µM
HCT-15 colon = test system: HCT-15 colon
HT29 colon = test system: HT29 colon
SNB-75 CNS = test system: SNB-75 CNS
SNB-19 CNS = test system: SNB-19 CNS
U251 CNS = test system: U251 CNS
PC-3 prostate = test system: PC-3 prostate
SK-MEL-5 melanoma = test system: SK-MEL-5 melanoma
UACC-62 melanoma = test system: UACC-62 melanoma
LOX IMVI melanoma = test system: LOX IMVI melanoma
SK-MEL-28 melanoma = test system: SK-MEL-28 melanoma
SK-MEL-2 melanoma = test system: SK-MEL-2 melanoma
EKVX NSCLC = test system: EKVX NSCLC
SN12C renal = test system: SN12C renal
UO-31 renal = test system: UO-31 renal
TK-10 renal = test system: TK-10 renal
ACHN renal = test system: ACHN renal
CAKI-1 renal = test system: CAKI-1 renal
A498 renal = test system: A498 renal
CCRF-CEM leukemia = test system: CCRF-CEM leukemia
MOLT-4 leukemia = test system: MOLT-4 leukemia

Row | SMILES | growth (HCT-15 colon) | growth (HT29 colon) | growth (SNB-75 CNS) | growth (SNB-19 CNS) | growth (U251 CNS) | growth (PC-3 prostate) | growth (SK-MEL-5 melanoma) | growth (UACC-62 melanoma) | growth (LOX IMVI melanoma) | growth (SK-MEL-28 melanoma) | growth (SK-MEL-2 melanoma) | growth (EKVX NSCLC) | growth (SN12C renal) | growth (UO-31 renal) | growth (TK-10 renal) | growth (ACHN renal) | growth (CAKI-1 renal) | growth (A498 renal) | growth (CCRF-CEM leukemia) | growth (MOLT-4 leukemia)
1 | COC1CC(Cn2cc(COc3ccc4ccc(=O)oc4c3)nn2)C(OCc2ccccc2)C(OCc2ccccc2)C1OCc1ccccc1 (stereo not drawn) | 88.9% | 108% | 92.5% | 95.1% | 100% | 92.7% | 83.2% | 82.6% | 99.4% | 105% | 114% | 90.7% | 106% | 71.7% | 110% | 105% | 84% | 116% | 87% | 
2 | Oc1ccc(/C=C2\CCCc3cc4ccc(O)cc4[o+]c32)c(O)c1 | 10.1% | 88.5% | 91.9% | 58% | 8.94% (active) | 28.8% | 69.6% | 25% | -31.1% (active) | 33.9% | 37.2% | 65.9% | 26.5% | 51.9% | 92.3% | 29.3% | 40.2% | 130% | 39% | 28.5%
3 | O=C(Nc1cccc(-c2cn(-c3ccc4oc(=O)ccc4c3)nn2)c1)Nc1cc(C(F)(F)F)cc(C(F)(F)F)c1 | 19% | 44.9% | 17.8% | 27.4% | 13.4% | 27.7% | 2.67% (active) | 11.3% | 17.2% | 22.5% | 29.6% | 13.5% | 24.6% | 30.9% | 50.9% | 12.5% | 36.2% | 19.6% | 27.1% | 11.7%
4 | N#Cc1c(NC(=O)c2ccc(C(F)(F)F)cc2)sc2c1CCC(=O)C2 | -66.1% (active) | 8.13% (active) | -44.9% (active) | -42.2% (active) | -66.3% (active) | -9.55% (active) | -97.7% (active) | -82.7% (active) | -86.8% (active) | -88.2% (active) | -57.9% (active) | -42.6% (active) | -31.9% (active) | -99.9% (active) | -53.7% (active) | -100% (active) | -21.7% (active) | 2.58% (active) | 7.92% (active) | 9.79% (active)
5 | CCN1CCN(Cc2ccc(C(=O)Nc3cccc(-c4cn(-c5ccc6oc(=O)ccc6c5)nn4)c3)cc2C(F)(F)F)CC1 | -100% (active) | -100% (active) | -33.2% (active) | -100% (active) | -100% (active) | -40.8% (active) | -100% (active) | -100% (active) | -100% (active) | -100% (active) | 66.1% | -100% (active) | -100% (active) | -100% (active) | -100% (active) | -100% (active) | 8.59% (active) | -100% (active) | -21% (active) | -29.8% (active)
6 | O=C1Nc2cc(-c3ccc(NC(=O)c4cccs4)cc3)ccc2/C1=C/c1ccc[nH]1 | 47.6% | 71.1% | 138% | 87.1% | 65.9% | 65.6% | 63.6% | 80.8% | 55.7% | 101% | 83.5% | 55.2% | 65.3% | 82.1% | 112% | 82% | 89.7% | 151% | 41.8% | 37.4%
7 | CC1=C2C(=C[C@@](C)(CO)[C@@H]2O)/C(=N\N)[C@](C)(O)C12CC2 | -17.1% (active) | -11% (active) | -85.1% (active) | -16% (active) | 12% | 6.9% (active) | -61.1% (active) | -81.7% (active) | -64.3% (active) | -67.2% (active) | -100% (active) | -44.2% (active) | 0.386% (active) | -29.2% (active) | 1.74% (active) | -18.6% (active) | 1.03% (active) | -27.8% (active) | 18.8% | 3.48% (active)
8 | CC1CC(c2ccc(N(C)C)cc2)=NN1c1nc(O)c(C2=c3cc(Br)ccc3=NC2=O)s1 (stereo not drawn) | 50.5% | 83.5% | 89.9% | 94.7% | 69.9% | 53.2% | 73.5% | 98.5% | -46.1% (active) | 110% | 98.9% | 61.9% | 106% | 78.3% | 94.4% | 92.2% | 101% | 103% | 29.8% | 70.5%
9 | CC(=O)NS(=O)(=O)c1ccc(NC(=O)CSC2=NC(c3ccccc3)C(C(C)=O)=C(C)N2)cc1 (stereo not drawn) | 101% | 114% | 99% | 104% | 116% | 110% | 101% | 98.5% | 94.9% | 107% | 115% | 104% | 111% | 91.5% | 116% | 111% | 99.4% | 133% | 95.4% | 109%
10 | Clc1ccc2c(N/N=C/c3c[nH]c4ccc(Br)cc34)ccnc2c1 | -80.3% (active) | -3.08% (active) | -91.1% (active) | -85.6% (active) | -25.6% (active) | -52.9% (active) | -100% (active) | -85.4% (active) | -77.7% (active) | -98.5% (active) | -93% (active) | -93% (active) | -56.3% (active) | -95.8% (active) | -67.2% (active) | -90.8% (active) | -94% (active) | -77% (active) | -7.03% (active) | -48.7% (active)
11 | Cc1ccc(-c2nc3ccc(C(=O)N=Nc4c(O)[nH]c5ccc(Cl)cc45)cc3[nH]2)cc1 | 67.7% | 13.2% | -49.3% (active) | -24% (active) | -100% (active) | -51.9% (active) | 22.1% | 22.6% | -100% (active) | -1.61% (active) | 57.3% | 37.9% | 23% | 72.4% | 65.6% | 55.1% | 58% | 119% | -31.7% (active) | 
12 | COc1ccc(/C=C/C(=O)c2ccc(NC(=O)CN3C(=O)NC(C)(c4ccccc4)C3=O)cc2)cc1 (stereo not drawn) | 75.7% | 67.6% | 96.8% | 91.8% | 67.7% | 61.4% | 60.1% | 50% | 56.5% | 93.8% | 93.4% | 91% | 95.3% | 56.8% | 109% | 84.5% | 79% | 119% | 78.3% | 49.7%
13 | C#CCNC(=O)CCC(=O)OC[C@]12CC[C@@H](C(=C)C)[C@@H]1C1CC[C@@H]3[C@@]4(C)CCCNC(C)(C)[C@@H]4CC[C@@]3(C)[C@]1(C)CC2 (stereo partly drawn) | -64.9% (active) | -68.1% (active) | 98.8% | 34% | -74.2% (active) | -20.3% (active) | -100% (active) | -42.8% (active) | -100% (active) | -98.5% (active) | -66.1% (active) | 2.91% (active) | 19.2% | 33.5% | 11.6% | 26.6% | 17.3% | 68.5% | -13.2% (active) | -3.06% (active)
14 | COc1ccc([C@H]2C(C(=O)c3ccc(Cl)cc3)C3(N[C@@H]2c2ccccc2)C(=O)Nc2ccc(Br)cc23)cc1 (stereo partly drawn) | 0.62% (active) | -50.6% (active) | 15.6% | 20.1% | -18% (active) | 17.9% | 8.62% (active) | -55.4% (active) | -100% (active) | 18.9% | -64.5% (active) | 6.66% (active) | -81.3% (active) | 0.589% (active) | 9.79% (active) | 0.391% (active) | 2.8% (active) | -7.09% (active) | 13.9% | 12.1%
15 | CC(=O)c1ccc(Nc2nc(SCCC(C)C)nc(-c3ccc(F)cc3)c2C#N)cc1 | 63.8% | 47.9% | 52.3% | 20.4% | 2.09% (active) | 80.2% | 93.8% | 89.8% | 5.44% (active) | 83.5% | 117% | 52.7% | 22.7% | 24.7% | 6.32% (active) | -42.9% (active) | 16.2% | 15.6% | 86.9% | 76.9%
16 | COc1ccc(C(=O)/C=C/c2ccc(Cl)c(C(F)(F)F)c2)cc1S(N)(=O)=O | -99.9% (active) | -76.9% (active) | -33.7% (active) | -100% (active) | -68.7% (active) | -48.2% (active) | -89.4% (active) | -98.7% (active) | -91.4% (active) | -100% (active) | -83.1% (active) | -98.2% (active) | -100% (active) | -99.6% (active) | -96.3% (active) | -100% (active) | -100% (active) | -30.3% (active) | 4.6% (active) | 8.09% (active)
